Test results reported in the supplement of paper PMC6555819.

Key:
Test in all cases: PBM binding z-score (relative to random genomic background probes); higher = stronger binding; sequences stand for … in GC…GCGATTGACAGCGTAGAATGAAGG
[1] = tested on: PPARg:RXRa DBDmut IVT, anti-RXR (DBD mutation: RXRa K156A/R161A, NR concentration 270 nM, RXRa partner concentration 90 nM)
Method in brief: (§1)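 On custom Agilent 4×180K arrays, double-stranded probes with 34-nt variable regions carried direct-repeat seeds, single-nucleotide variants, half-site ablations or random human genomic background. Ligand-free nuclear receptor dimers were applied for 1 h, and binding was read with antibodies against each partner (one per run). Binding z-scores come from regression-normalized fluorescence, with the random background probes as reference.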

[2] = tested on: PPARg:RXRa IVT, anti-PPARg (NR concentration 270 nM, RXRa partner concentration 90 nM)
Method in brief: as §1

[3] = tested on: PPARg DBDmut:RXRa IVT, anti-PPARg (DBD mutation: PPARg1 K132A/R137A, NR concentration 270 nM, RXRa partner concentration 90 nM)
Method in brief: as §1

[4] = tested on: PPARg DBDmut IVT, anti-PPARg (DBD mutation: PPARg1 K132A/R137A, NR concentration 270 nM)
Method in brief: as §1

[5] = tested on: PPARg homodimer (NR concentration 180 nM)
Method in brief: as §1

[6] = tested on: PXR:RXRa (NR concentration 270 nM, RXRa partner concentration 90 nM)
Method in brief: as §1

[7] = tested on: PXR homodimer (NR concentration 270 nM)
Method in brief: as §1

[8] = tested on: RARa:RXR (NR concentration 270 nM, RXRa partner concentration 90 nM)
Method in brief: as §1

[9] = tested on: RARa homodimer (NR concentration 270 nM)
Method in brief: as §1

[10] = tested on: RARb:RXRa (NR concentration 270 nM, RXRa partner concentration 90 nM)
Method in brief: as §1

[11] = tested on: RARb homodimer (NR concentration 270 nM)
Method in brief: as §1

[12] = tested on: RARg:RXRa (NR concentration 270 nM, RXRa partner concentration 90 nM)
Method in brief: as §1

[13] = tested on: RARg homodimer (NR concentration 270 nM)
Method in brief: as §1

[14] = tested on: RXRa DBDmut IVT, anti-RXR (DBD mutation: RXRa K156A/R161A, NR concentration 90 nM)
Method in brief: as §1

[15] = tested on: RXRa homodimer (NR concentration 180 nM)
Method in brief: as §1

[16] = tested on: THRa:RXRa (NR concentration 90 nM, RXRa partner concentration 90 nM)
Method in brief: as §1

[17] = tested on: THRa homodimer (NR concentration 90 nM)
Method in brief: as §1

[18] = tested on: VDR homodimer (NR concentration 270 nM)
Method in brief: as §1

Sequence	PBM binding z-score [1]	PBM binding z-score [2]	PBM binding z-score [3]	PBM binding z-score [4]	PBM binding z-score [5]	PBM binding z-score [6]	PBM binding z-score [7]	PBM binding z-score [8]	PBM binding z-score [9]	PBM binding z-score [10]	PBM binding z-score [11]	PBM binding z-score [12]	PBM binding z-score [13]	PBM binding z-score [14]	PBM binding z-score [15]	PBM binding z-score [16]	PBM binding z-score [17]	PBM binding z-score [18]
CAAACTAGGTCAATGTCAAAGTCGGTTTGTGCCA	8.51	8.59	5.32	4.74	2.82	1.39	-0.00687	2.11	0.756	3.86	3.06	3.43	4.16	1.94	2.36	2.56	0.861	1.28
AGAACGAGGGCATGCTGAGTTGATAGCAGAGTAG	2.87	1.99	0.0501	-0.0747	-0.0685	1.14	0.117	0.374	-0.883	1.89	0.498	1.33	1.34	2.24	0.92	1.2	-0.497	1.74
TAGCCTAGGTCAGATCGGGCCAGTTTACGCTATA	0.41	1.12	-0.332	-0.719	0.0651	1.13	-0.787	0.463	-1.05	2.69	1.83	2.54	3.36	-0.346	1.21	3.76	0.0282	-0.339
TTACCAAGGTGAAGGTCGTTGAGCCCTCTGTAGA	1.99	3.36	-0.0104	-0.329	0.702	1.16	-0.0928	1.57	-0.872	2.07	1.79	1.3	1.08	0.1	1.59	2.14	0.652	0.688
ATCTCTAGGTAAAGTTCAATGAAAGATCGATAGA	2.42	3.05	1.44	1.47	1.79	3.02	2.63	1.92	2.05	3.19	2.76	2.7	2.91	1.75	2.27	1.57	0.271	2.82
TATACAGGGTCAAAGGCCGGAGTACGAATGTCGA	2.46	4.9	2.77	1.88	2.2	3.97	0.381	5.47	1.43	4.27	3.45	5.49	4.9	2.94	6.66	3.34	0.872	3.02
CCTCGGAGCACAACAGGAGGTCAGAGCTGCCAGA	-0.234	0.244	-0.72	-1.62	1.23	1.56	0.0895	2.01	0.0401	1.74	2.86	1.9	1.65	-0.138	1.74	1.91	0.301	0.485
CTCGAAAGGTCGTGCTCAGGTGACTATACCAAAC	1.01	2.13	-0.324	0.674	1.85	3.67	0.399	4.75	0.319	4	3.17	5.21	3.82	2.15	4.78	4.26	1.69	0.845
ACTTACGGGTCCACGAGGTTATAGCACGCGTATA	0.0725	0.67	0.473	0.278	0.407	1.48	1.01	1.8	0.384	1.15	1.33	1.43	0.919	3.07	1.61	2.26	1.65	3.37
TGAATGAGGTTATAAGATCGGGGAACGTTGCAAA	1.5	1.78	1.32	0.272	-0.104	0.636	-0.242	1.05	-0.252	1.08	0.0926	1.17	0.891	0.942	1.77	1.76	0.158	0.395
CTACCAAGGTGAACAAGCTCGTTGATTACTATTC	2.56	2.23	0.852	0.253	0.000283	-0.0454	-0.0254	0.251	0.281	1.41	0.567	0.606	0.761	0.373	0.526	1.63	0.878	-0.237
CATACAGGGTCAGCTAGGCCCGAGTAGGGACGGC	0.974	2.05	0.221	0.342	1.66	2.1	-0.596	3.11	0.256	4.08	3.14	4.41	4.89	1.18	4.55	3.14	0.566	0.91
ACCATTAGTTGAGACGAGGGCAACCGATAGGTTG	0.237	0.503	0.491	-0.276	0.403	1.5	0.41	1.48	-0.14	1.18	1.3	0.676	0.629	0.383	0.669	2.63	0.525	1.04
TCGAATAGGTTAGTCGGGGCATTCAGCCAACATA	2.05	0.81	-0.355	-0.412	0.278	0.59	0.0716	0.628	-0.516	1.06	0.708	0.415	0.436	0.913	0.583	1.46	0.0462	0.528
CGTCCACGGTCAAGGTCAGTGAAAGAGACTCGAA	0.397	1.53	-0.802	-1.07	1.28	1.69	0.177	2.2	0.0153	4.28	3.86	3.41	5.01	0.716	2.45	3.05	1.64	0.791
ATCGAAAGGTCGAAGGTGAGTGTACCCACCCGAA	-0.0432	2.32	1.7	0.661	1.79	3.07	0.136	4.01	-0.116	3.86	2.58	4.02	3.37	0.847	5.11	2.3	0.0687	0.737
